# Test results reported in PMC7862700, “An all-to-all approach to the identification of sequence-specific readers for epigenetic DNA modifications on cytosine”.
# Experiments:
# Experiment in all cases: DAPPL (digital affinity profiling via proximity ligation, sequencing); 10 mM Tris-HCl pH 7.5, 50 mM NaCl, 1 mM DTT, 4% glycerol, room temperature, 30 min; GST-TFs on glutathione beads, 16-mer random dsDNA library, 0.1% formaldehyde crosslink after washing; high values mean tight binding
# FEV = target: T1, FEV (Homo sapiens, UniProt Q99581 1-238); settings: protein: recombinant; tags: N-terminal GST; dsDNA, one strand shown
# T1 sequence: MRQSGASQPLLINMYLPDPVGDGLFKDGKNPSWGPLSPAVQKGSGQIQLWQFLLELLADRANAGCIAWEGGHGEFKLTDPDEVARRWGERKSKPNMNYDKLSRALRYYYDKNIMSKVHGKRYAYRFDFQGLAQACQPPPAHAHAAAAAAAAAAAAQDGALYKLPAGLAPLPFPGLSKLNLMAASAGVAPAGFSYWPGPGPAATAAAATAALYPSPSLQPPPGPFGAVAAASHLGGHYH
# Outline: (§1)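 Binding signal is each hexamer's read frequency for a factor divided by its frequency in the tag-only sample. The factors were GST-fused human transcription factors from yeast, captured on glutathione beads, DNA-barcoded and pooled with that sample. Pools were incubated with 200 nmole of a random double-stranded 16-mer DNA library in Tris/NaCl/DTT/glycerol buffer at room temperature for 30 min, then washed, crosslinked with 0.1% formaldehyde, proximity-ligated with BsaI/T4 ligase (1 h, 37 °C), PCR-amplified and sequenced on an Illumina NextSeq500.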
# ETV5 = ETV5 (Homo sapiens, UniProt P41161 1-510); settings: protein: recombinant; tags: N-terminal GST; dsDNA, one strand shown
# Outline: as §1
# HSF1 = HSF1 (Homo sapiens, UniProt Q00613 1-529); settings: protein: recombinant; tags: N-terminal GST; chain copies: 3; dsDNA, one strand shown
# Outline: as §1
# SPIC = target: T2, SPIC (Homo sapiens, UniProt Q8N5J4 1-248); settings: protein: recombinant; tags: N-terminal GST; dsDNA, one strand shown
# T2 sequence: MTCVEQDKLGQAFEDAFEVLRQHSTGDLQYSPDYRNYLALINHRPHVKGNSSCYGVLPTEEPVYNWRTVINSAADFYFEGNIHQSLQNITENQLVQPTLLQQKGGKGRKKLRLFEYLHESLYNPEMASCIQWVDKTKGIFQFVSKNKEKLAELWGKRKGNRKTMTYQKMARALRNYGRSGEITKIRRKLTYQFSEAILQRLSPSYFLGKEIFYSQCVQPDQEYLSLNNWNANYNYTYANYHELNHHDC
# Outline: as §1
# ELF4 = ELF4 (Homo sapiens, UniProt Q99607 1-663); settings: protein: recombinant; tags: N-terminal GST; dsDNA, one strand shown
# Outline: as §1
# ELK4 = target: T3, ELK4 (Homo sapiens, UniProt P28324-2 1-405); settings: protein: recombinant; tags: N-terminal GST; dsDNA, one strand shown
# T3 sequence: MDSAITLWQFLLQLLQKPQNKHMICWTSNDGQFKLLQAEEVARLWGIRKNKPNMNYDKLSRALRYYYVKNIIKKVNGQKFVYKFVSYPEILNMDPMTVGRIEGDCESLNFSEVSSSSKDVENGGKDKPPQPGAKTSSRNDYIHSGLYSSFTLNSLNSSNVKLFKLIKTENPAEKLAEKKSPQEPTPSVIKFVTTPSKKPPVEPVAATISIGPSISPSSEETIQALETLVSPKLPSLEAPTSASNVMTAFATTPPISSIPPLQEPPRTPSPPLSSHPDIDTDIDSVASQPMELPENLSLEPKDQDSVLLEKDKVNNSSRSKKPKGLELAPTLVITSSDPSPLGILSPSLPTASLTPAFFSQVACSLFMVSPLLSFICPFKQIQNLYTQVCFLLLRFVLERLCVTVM
# Outline: as §1
# ETV2 = target: T4, ETV2 (Homo sapiens, UniProt O00321 1-342); settings: protein: recombinant; tags: N-terminal GST; dsDNA, one strand shown
# T4 sequence: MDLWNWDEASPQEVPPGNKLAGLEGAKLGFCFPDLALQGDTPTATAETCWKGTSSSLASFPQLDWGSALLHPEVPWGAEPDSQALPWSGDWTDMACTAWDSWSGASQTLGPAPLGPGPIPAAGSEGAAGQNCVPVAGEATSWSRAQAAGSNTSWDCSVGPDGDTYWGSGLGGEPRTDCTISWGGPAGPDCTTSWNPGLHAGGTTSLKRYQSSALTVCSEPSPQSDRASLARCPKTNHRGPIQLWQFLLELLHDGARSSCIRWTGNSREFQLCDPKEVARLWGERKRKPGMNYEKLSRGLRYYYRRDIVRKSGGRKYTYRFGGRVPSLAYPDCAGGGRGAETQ
# Outline: as §1
# ELF3 = target: T5, ELF3 (Homo sapiens, UniProt P78545 1-371); settings: protein: recombinant; tags: N-terminal GST; dsDNA, one strand shown
# T5 sequence: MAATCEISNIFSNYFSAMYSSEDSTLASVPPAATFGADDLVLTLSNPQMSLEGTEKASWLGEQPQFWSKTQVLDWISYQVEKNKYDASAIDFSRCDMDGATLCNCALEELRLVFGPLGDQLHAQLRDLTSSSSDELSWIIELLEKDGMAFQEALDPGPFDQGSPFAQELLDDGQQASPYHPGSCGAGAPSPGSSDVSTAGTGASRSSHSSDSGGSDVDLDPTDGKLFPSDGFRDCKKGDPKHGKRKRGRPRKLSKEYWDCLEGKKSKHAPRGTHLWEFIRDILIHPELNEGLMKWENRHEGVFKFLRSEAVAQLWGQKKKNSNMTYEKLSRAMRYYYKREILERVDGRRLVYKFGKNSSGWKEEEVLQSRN
# Outline: as §1
# CRX = CRX (Homo sapiens, UniProt O43186 1-299); settings: protein: recombinant; tags: N-terminal GST; dsDNA, one strand shown
# Outline: as §1
# ETV1 = ETV1 (Homo sapiens, UniProt P50549 1-477); settings: protein: recombinant; tags: N-terminal GST; dsDNA, one strand shown
# Outline: as §1
# ERF = target: T6, ERF (Homo sapiens, UniProt P50548 1-548); settings: protein: recombinant; tags: N-terminal GST; dsDNA, one strand shown
# T6 sequence: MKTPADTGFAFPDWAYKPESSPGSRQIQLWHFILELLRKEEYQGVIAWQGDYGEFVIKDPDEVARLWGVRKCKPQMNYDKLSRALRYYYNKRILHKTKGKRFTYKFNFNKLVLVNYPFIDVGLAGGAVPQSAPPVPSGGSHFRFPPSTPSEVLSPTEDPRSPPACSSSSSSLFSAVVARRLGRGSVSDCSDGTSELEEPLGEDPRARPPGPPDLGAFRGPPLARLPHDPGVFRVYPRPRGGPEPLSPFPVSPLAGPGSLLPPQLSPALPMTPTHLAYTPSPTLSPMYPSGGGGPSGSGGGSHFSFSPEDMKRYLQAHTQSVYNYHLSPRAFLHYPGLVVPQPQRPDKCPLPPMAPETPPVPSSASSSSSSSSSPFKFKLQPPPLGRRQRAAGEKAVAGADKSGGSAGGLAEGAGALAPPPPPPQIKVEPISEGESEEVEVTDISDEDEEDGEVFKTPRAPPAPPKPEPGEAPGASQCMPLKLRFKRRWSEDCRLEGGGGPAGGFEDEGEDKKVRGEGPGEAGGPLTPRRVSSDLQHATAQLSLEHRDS
# Outline: as §1
# ETV3L = target: T7, ETV3L (Homo sapiens, UniProt Q6ZN32 1-361); settings: protein: recombinant; tags: N-terminal GST; dsDNA, one strand shown
# T7 sequence: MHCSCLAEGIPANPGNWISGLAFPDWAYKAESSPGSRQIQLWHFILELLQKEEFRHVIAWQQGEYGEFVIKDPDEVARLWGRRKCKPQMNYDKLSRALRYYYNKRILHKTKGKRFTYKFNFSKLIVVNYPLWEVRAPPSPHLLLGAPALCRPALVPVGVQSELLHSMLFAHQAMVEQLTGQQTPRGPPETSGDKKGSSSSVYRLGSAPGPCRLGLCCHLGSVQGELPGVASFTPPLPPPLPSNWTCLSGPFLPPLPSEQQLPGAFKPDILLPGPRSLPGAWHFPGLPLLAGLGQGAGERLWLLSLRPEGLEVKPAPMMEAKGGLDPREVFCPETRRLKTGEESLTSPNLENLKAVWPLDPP
# Outline: as §1
# ETS2 = target: T8, ETS2 (Homo sapiens, UniProt P15036 1-469); settings: protein: recombinant; tags: N-terminal GST; dsDNA, one strand shown
# T8 sequence: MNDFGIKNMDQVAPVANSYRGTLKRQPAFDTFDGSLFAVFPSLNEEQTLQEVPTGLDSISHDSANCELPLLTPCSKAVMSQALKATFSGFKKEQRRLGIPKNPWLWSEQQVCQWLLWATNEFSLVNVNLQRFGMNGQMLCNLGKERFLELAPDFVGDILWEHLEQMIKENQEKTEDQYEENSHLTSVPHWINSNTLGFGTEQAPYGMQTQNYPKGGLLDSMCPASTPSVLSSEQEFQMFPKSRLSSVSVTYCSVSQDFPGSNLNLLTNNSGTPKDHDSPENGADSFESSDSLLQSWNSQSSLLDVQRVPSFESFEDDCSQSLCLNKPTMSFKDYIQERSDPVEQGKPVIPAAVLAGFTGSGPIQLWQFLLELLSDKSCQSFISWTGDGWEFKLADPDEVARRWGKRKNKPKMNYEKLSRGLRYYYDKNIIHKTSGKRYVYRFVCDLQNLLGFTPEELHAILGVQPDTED
# Outline: as §1
# SPDEF = target: T9, SPDEF (Homo sapiens, UniProt O95238 1-335); settings: protein: recombinant; tags: N-terminal GST; dsDNA, one strand shown
# T9 sequence: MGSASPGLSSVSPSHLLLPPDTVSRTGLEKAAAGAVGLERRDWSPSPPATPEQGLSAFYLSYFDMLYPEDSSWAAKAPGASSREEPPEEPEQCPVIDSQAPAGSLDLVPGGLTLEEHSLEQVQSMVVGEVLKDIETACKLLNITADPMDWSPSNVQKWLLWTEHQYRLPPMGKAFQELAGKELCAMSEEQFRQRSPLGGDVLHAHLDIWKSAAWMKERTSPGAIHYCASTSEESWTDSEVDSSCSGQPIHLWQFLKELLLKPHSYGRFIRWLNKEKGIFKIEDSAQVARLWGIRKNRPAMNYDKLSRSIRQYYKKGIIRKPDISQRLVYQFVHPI
# Outline: as §1
# ETV7 = target: T10, ETV7 (Homo sapiens, UniProt Q9Y603 1-341); settings: protein: recombinant; tags: N-terminal GST; dsDNA, one strand shown
# T10 sequence: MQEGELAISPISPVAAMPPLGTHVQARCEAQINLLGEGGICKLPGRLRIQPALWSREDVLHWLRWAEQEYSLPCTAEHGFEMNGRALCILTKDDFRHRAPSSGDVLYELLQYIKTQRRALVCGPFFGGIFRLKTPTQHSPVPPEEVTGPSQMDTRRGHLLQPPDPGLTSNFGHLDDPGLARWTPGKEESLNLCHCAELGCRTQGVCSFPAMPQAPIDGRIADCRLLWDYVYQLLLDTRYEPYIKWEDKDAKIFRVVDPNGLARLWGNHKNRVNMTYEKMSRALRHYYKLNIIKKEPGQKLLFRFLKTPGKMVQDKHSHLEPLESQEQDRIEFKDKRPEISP
# Outline: as §1
# ELF5 = target: T11, ELF5 (Homo sapiens, UniProt Q9UKW6-2 1-255); settings: protein: recombinant; tags: N-terminal GST; dsDNA, one strand shown
# T11 sequence: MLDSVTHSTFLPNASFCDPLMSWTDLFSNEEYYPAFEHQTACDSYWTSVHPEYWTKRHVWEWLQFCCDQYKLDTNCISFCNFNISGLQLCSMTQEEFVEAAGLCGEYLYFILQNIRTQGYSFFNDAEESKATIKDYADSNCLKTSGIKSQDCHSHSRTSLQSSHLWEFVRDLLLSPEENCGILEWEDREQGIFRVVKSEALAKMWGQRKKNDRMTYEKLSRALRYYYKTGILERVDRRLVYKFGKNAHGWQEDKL
# Outline: as §1
# ETV3 = target: T12, ETV3 (Homo sapiens, UniProt P41162-2 1-143); settings: protein: recombinant; tags: N-terminal GST; dsDNA, one strand shown
# T12 sequence: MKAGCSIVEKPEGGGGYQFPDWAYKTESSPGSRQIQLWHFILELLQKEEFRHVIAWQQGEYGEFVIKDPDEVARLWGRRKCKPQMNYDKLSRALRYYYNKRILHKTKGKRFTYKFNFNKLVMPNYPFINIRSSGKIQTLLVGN
# Outline: as §1
# ETV6 = ETV6 (Homo sapiens, UniProt P41212 1-452); settings: protein: recombinant; tags: N-terminal GST; dsDNA, one strand shown
# Outline: as §1
# Sequence of ELF4 (Q99607 whole entry): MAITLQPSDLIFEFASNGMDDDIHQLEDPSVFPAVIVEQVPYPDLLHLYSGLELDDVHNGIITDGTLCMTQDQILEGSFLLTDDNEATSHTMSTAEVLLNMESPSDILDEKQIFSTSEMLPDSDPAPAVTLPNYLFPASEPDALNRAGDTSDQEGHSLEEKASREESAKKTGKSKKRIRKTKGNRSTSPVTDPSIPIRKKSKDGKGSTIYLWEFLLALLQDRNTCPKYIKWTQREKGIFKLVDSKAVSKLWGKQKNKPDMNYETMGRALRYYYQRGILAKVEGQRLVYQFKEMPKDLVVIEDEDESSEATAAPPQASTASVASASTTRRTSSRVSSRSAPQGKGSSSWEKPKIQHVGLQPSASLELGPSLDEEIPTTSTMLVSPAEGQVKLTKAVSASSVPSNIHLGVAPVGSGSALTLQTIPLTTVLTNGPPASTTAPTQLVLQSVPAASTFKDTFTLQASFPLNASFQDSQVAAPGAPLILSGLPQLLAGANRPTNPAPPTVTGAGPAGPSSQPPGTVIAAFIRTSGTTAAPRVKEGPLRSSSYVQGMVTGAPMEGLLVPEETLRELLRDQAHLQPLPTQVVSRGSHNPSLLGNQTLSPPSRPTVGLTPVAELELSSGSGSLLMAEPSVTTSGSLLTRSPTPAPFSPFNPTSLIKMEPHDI
# Sequence of ETV6 (P41212 whole entry): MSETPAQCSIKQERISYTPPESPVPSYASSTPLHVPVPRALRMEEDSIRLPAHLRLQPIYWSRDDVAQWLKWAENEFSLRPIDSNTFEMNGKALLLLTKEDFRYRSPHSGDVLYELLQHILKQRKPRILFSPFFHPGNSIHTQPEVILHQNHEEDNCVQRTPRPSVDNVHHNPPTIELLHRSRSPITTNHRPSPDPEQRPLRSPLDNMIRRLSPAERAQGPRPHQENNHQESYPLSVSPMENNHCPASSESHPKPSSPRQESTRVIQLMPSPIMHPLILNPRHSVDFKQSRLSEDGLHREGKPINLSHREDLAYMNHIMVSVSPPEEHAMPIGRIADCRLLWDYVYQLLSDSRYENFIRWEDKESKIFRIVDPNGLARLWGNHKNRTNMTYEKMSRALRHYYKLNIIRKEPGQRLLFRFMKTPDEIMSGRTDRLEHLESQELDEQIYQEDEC
# Sequence of CRX (O43186 whole entry): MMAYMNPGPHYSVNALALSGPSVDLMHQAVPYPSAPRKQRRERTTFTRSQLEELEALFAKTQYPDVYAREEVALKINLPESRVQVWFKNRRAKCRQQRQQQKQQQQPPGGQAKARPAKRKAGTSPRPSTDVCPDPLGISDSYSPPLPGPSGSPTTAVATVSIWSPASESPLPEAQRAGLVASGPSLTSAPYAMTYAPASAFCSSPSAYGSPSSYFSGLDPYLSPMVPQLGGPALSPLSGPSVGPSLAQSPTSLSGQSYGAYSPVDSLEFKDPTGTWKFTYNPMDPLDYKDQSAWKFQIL
# Sequence of ETV1 (P50549 whole entry): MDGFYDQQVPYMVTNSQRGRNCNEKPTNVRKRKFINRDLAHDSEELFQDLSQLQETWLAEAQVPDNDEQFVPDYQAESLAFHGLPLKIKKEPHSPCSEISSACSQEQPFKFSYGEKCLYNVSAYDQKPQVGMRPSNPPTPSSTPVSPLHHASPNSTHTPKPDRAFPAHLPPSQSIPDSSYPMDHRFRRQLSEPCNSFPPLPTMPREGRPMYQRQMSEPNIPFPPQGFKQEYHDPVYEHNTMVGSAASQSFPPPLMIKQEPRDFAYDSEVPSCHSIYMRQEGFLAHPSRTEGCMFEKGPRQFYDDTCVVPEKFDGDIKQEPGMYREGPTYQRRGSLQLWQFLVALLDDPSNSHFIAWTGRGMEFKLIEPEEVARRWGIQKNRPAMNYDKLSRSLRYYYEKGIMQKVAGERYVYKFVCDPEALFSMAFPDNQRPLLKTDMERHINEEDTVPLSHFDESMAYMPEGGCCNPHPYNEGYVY
# Sequence of ETV5 (P41161 whole entry): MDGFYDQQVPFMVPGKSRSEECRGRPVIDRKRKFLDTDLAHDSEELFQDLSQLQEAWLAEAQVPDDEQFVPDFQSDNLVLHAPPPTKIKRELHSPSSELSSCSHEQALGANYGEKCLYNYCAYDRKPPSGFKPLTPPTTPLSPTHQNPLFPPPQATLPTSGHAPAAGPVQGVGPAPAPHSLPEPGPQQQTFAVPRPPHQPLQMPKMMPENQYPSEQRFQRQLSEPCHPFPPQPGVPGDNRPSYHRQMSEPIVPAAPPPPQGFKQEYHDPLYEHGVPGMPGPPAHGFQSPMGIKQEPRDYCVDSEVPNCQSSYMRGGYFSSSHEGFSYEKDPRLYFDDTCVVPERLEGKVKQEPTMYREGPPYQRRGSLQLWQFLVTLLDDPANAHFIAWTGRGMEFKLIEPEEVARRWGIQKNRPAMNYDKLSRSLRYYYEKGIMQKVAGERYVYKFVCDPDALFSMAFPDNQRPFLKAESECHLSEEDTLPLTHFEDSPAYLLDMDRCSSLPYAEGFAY
# Sequence of HSF1 (Q00613 whole entry): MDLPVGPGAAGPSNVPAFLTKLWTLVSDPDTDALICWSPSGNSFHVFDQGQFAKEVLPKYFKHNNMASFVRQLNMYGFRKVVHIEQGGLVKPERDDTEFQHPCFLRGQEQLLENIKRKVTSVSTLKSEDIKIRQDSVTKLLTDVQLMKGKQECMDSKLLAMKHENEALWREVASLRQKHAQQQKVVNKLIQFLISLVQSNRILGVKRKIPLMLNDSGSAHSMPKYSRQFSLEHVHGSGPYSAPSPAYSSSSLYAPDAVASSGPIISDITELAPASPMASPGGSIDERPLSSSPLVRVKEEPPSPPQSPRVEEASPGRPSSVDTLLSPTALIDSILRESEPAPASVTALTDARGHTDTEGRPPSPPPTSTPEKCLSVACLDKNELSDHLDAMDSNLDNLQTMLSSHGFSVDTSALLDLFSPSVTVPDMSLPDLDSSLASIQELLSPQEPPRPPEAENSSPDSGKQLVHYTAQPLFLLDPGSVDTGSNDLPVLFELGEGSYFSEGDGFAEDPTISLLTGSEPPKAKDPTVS
sequence,measurement,setting,value
TTAGGG,binding signal,FEV,"1.13 fold enrichment (6-mer frequency, TF over GST control)"
same,binding signal,ETV5,"1.16 fold enrichment (6-mer frequency, TF over GST control)"
same,binding signal,HSF1,"1.48 fold enrichment (6-mer frequency, TF over GST control)"
same,binding signal,SPIC,"1.04 fold enrichment (6-mer frequency, TF over GST control)"
same,binding signal,ELF4,"1.16 fold enrichment (6-mer frequency, TF over GST control)"
same,binding signal,ELK4,"1.02 fold enrichment (6-mer frequency, TF over GST control)"
same,binding signal,ETV2,"1.15 fold enrichment (6-mer frequency, TF over GST control)"
same,binding signal,ELF3,"1.2 fold enrichment (6-mer frequency, TF over GST control)"
same,binding signal,CRX,"2.19 fold enrichment (6-mer frequency, TF over GST control)"
same,binding signal,ETV1,"1.03 fold enrichment (6-mer frequency, TF over GST control)"
same,binding signal,ERF,"1.21 fold enrichment (6-mer frequency, TF over GST control)"
same,binding signal,ETV3L,"1.14 fold enrichment (6-mer frequency, TF over GST control)"
same,binding signal,ETS2,"1.08 fold enrichment (6-mer frequency, TF over GST control)"
same,binding signal,SPDEF,"1.18 fold enrichment (6-mer frequency, TF over GST control)"
same,binding signal,ETV7,"1.06 fold enrichment (6-mer frequency, TF over GST control)"
same,binding signal,ELF5,"1.11 fold enrichment (6-mer frequency, TF over GST control)"
same,binding signal,ETV3,"1.11 fold enrichment (6-mer frequency, TF over GST control)"
same,binding signal,ETV6,"1.08 fold enrichment (6-mer frequency, TF over GST control)"
